Screening results: PubChem, National Center for Advancing Translational Sciences (NCATS)
Most compounds without a hit are left out; they make up all but 12% or so of the library.
BAZ2B block – qHTS Assay for Inhibitors of BAZ2B; Bromodomain adjacent to zinc finger domain protein 2B (Homo sapiens), Q9UIF8; AlphaScreen BAZ2B-H3K14Ac peptide displacement; Potency, µM (highest dose often 114 µM), for the others: at the highest dose activity change, negative = inhibition, usual class: inhibitors; 360,000 compounds, 4.4% hits; note: % is set by controls: 0 for no effect and ±100 for the full control effect; nearly all actives have a fitted effect of over 60% in size
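AlphaScreen luminescence quantifies BAZ2B engagement of H3K14Ac peptide; the protein and biotinylated peptide are both at 50 nM final, buffer PBS pH 7.4 with 0.01% Tween-20, all steps at room temperature.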
JMJD2A Tudor inh – qHTS Assay for Inhibitors of JMJD2A-Tudor Domain | Lysine-specific demethylase 4A (Homo sapiens), O75164 | 390,000 compounds, 4.4% hits | AlphaScreen JMJD2A-Tudor / H3K4me3 peptide binding | Potency, µM (highest dose often 114 µM), inactives show top-dose activity change, negative = inhibition, hits mostly inhibitors | AID 504339, 2011; note: % is set by controls: 0 for no effect and ±100 for the full control effect; nearly all actives have a fitted effect of over 50% in size
G9a inh – qHTS Assay for Inhibitors of Histone Lysine Methyltransferase G9a; Histone-lysine N-methyltransferase EHMT2 (Homo sapiens), Q96KQ7; G9a H3K9 monomethylation, AlphaScreen, 2 h; Potency, µM (doses to about 102 µM), for inactives: at the highest dose activity, negative = inhibition, hits mostly inhibitors; 350,000 compounds, 8.8% hits; AID 504332, 2011; note: % is set by controls: 0 for no effect and ±100 for the full control effect; nearly all actives have a fitted effect of over 75% in size
Target sequence (Q96KQ7 913-1193 limits assumed): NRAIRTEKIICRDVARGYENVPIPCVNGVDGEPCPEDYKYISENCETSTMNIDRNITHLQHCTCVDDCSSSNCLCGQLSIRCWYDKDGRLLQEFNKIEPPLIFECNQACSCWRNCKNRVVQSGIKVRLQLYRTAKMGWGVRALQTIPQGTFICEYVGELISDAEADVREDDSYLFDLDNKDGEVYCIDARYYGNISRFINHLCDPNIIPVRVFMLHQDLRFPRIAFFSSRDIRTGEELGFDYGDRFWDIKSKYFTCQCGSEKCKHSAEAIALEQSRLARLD
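Methyltransferase reactions run at room temperature for 2 h (20 nM enzyme, 500 nM biotin-H3K9 peptide, 20 uM SAM) after a 15 min compound preincubation; product detected by AlphaScreen beads and anti-H3K9me1 antibody.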
HP1b chromo inh – HTS for Inhibitors of HP1-beta Chromodomain Interactions with Methylated Histone Tails. Chromobox protein homolog 1 (Homo sapiens), P83916. AlphaScreen HP1-beta / biotin-H3K9me3 peptide binding. Potency, µM (doses to about 114 µM), for inactives: at the highest dose activity change, negative = inhibition, most hits filed as inhibitors. 390,000 compounds, 0.56% hits. AID 540317, 2011; note: nearly all actives have a fitted effect of over 70% in size
Target sequence (P83916 whole entry, looked up): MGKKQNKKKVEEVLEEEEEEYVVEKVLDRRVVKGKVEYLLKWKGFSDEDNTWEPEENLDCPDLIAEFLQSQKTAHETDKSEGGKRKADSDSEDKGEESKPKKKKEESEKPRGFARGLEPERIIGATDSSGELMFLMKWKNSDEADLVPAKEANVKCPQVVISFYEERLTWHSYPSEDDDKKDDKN
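HP1-beta protein (50 nM final) preincubated 30 min at room temperature with biotinylated H3(1-18)K9me3 peptide (50 nM) in PBS pH 7.4, 0.01% Tween-20, then compound added for 30 min. AlphaScreen streptavidin donor/nickel chelate acceptor beads (10 ug/mL final), 30 min dark, luminescence read.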
Sfp PPTase inh – qHTS Assay for Inhibitors of Bacillus subtilis Sfp phosphopantetheinyl transferase (PPTase) | Biochemical Sfp PPTase activity, qHTS | Potency, µM, for the others: largest response in the series, negative = inhibition, hits mostly inhibitors | AID 1490, 2009 | 310,000 compounds, 3.5% hits | 4'-phosphopantetheinyl transferase ffp (Bacillus subtilis), Q9F4F7;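 note: the enzyme is Sfp with the accession as filed and its product quenches rhodamine fluorescence; 0% = enzyme reaction without inhibitor and -100% = no enzyme wells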
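After 15 min at room temperature with compound, 15 nM Sfp received 5 uM rhodamine-CoA plus 12.5 uM BHQ-2-ybbR (50 mM Hepes pH 7.6, 10 mM MgCl2). Rate came from the fluorescence difference over 30 min, ex 525/em 598 nm.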
* hit, by the source's call; ! = not confirmed by another sample; [ ] = dose if it differs, or a comment. Calls come from the whole dose curve; as a rule, active = well fitted curve in the direction sought with a large enough effect; inconclusive = small, poorly fitted or top-dose-only effect, or another doubt; inactive = no such curve, though single readings can be large; an effect the other way counts as inactive or inconclusive. Potency is the fitted concentration of half-maximal effect.

Cc1ccc(CCNC(=O)C2=CCN(S(=O)(=O)c3ccccc3)CC2)cc1 was read as BAZ2B block -9.8%, JMJD2A Tudor inh -3.8%, G9a inh -11.7%[59 µM], HP1b chromo inh 63.4% and Sfp PPTase inh 15.3%.
Screening Cn1c(=O)[nH]c(=O)c2c1nc(SCCO)n2CCCc1ccccc1 returned BAZ2B block 4.2%, JMJD2A Tudor inh -16.5%, G9a inh inconclusive, HP1b chromo inh 33.7% and Sfp PPTase inh -6.0%.
`CNC(=O)c1sc2nc(-c3ccc(OC)cc3)cn2c1C` gave BAZ2B block inconclusive, JMJD2A Tudor inh -31.2%, G9a inh 50.1µM*, HP1b chromo inh 14.0% and Sfp PPTase inh 12.1%.
Screening CCC(C)NC(=O)CN1C(=O)c2cccnc2Oc2ccc(C)cc21 (centres undefined) returned BAZ2B block 12.9%, JMJD2A Tudor inh 50.1µM*, G9a inh -5.3%[59 µM] and HP1b chromo inh 39.7%.
`CC1CCCN(C(=O)COC(=O)c2cccc(NS(=O)(=O)c3ccccc3)c2)C1` (centres undefined) gave BAZ2B block 7.8%, JMJD2A Tudor inh 1.4%, G9a inh -2.4% and HP1b chromo inh 17.0%.
Cc1cc(Br)ccc1NC(=O)CNC(=O)COc1ccccc1C was read as BAZ2B block 12.2%, JMJD2A Tudor inh inconclusive, G9a inh 9.8%[2.33 µM] and HP1b chromo inh 17.6%.
`O=C(Cc1cccs1)NC(Cc1c[nH]c2ccccc12)C(=O)O` (centres undefined) gave BAZ2B block -17.9%, JMJD2A Tudor inh 22.4µM*, G9a inh 56.2µM*, HP1b chromo inh 2.0% and Sfp PPTase inh 5.7%.
`Cc1nc(NC(=O)C2CC2)sc1C(=O)Nc1cccc(Cl)c1` gave BAZ2B block -5.8%, JMJD2A Tudor inh -13.2%, G9a inh 5.7%[59 µM], HP1b chromo inh 31.7% and Sfp PPTase inh 16.6%.
`O=C1c2ccc([N+](=O)[O-])cc2C(=O)N1c1ccc(Cl)cn1` gave BAZ2B block -10.8%, JMJD2A Tudor inh -12.7%, G9a inh -25.8%, HP1b chromo inh 24.9% and Sfp PPTase inh 4.7%.
Screening O=C(Nc1ccccc1)c1ccc(-c2ccc(Br)cc2)o1 returned BAZ2B block inconclusive, JMJD2A Tudor inh -14.3%, G9a inh inconclusive, HP1b chromo inh 52.9% and Sfp PPTase inh 13.1%.
For Cc1ccn2c(NC3CCCC3)c(-c3ccncc3)nc2c1 the results were BAZ2B block -8.9%, JMJD2A Tudor inh -30.4%, G9a inh -43.9%, HP1b chromo inh 27.1% and Sfp PPTase inh -5.8%.
Screening Cc1ccc(-n2nc(-c3ccco3)cc2C(=O)O)cc1 returned BAZ2B block 79.4µM*, JMJD2A Tudor inh -2.2%[11.4 µM], G9a inh inconclusive, HP1b chromo inh 5.3% and Sfp PPTase inh 22.4µM*.
For O=C1c2c(O)cccc2Cc2cccc(O)c21 the results were BAZ2B block inconclusive, JMJD2A Tudor inh -25.2%, G9a inh 2.51µM*!, HP1b chromo inh 6.6% and Sfp PPTase inh -8.8%.
O=S(=O)(c1cccc(-c2cn3cccnc3n2)c1)N1CCOCC1 was read as BAZ2B block -1.6%, JMJD2A Tudor inh -5.7%, G9a inh 35.5µM*, HP1b chromo inh 32.0% and Sfp PPTase inh -4.2%.
Screening COc1ccc(N2CCN(C(CNC(=O)OCc3ccccc3)c3ccco3)CC2)cc1 (centres undefined) returned BAZ2B block 39.8µM*, JMJD2A Tudor inh 39.8µM*, G9a inh 25.1µM*, HP1b chromo inh inconclusive and Sfp PPTase inh -9.2%.
Oc1cc2c(cc1O)C(c1ccccc1)CNCC2 (centres undefined) was read as JMJD2A Tudor inh 31.6µM*, G9a inh 6.7µM*, HP1b chromo inh inconclusive and Sfp PPTase inh 79.4µM*!.
c1nc(NCCN2CCOCC2)c2sc3nc(N4CCOCC4)c4c(c3c2n1)CCC4 was read as BAZ2B block 0.9%, JMJD2A Tudor inh -15.7%, G9a inh 50.1µM*, HP1b chromo inh 27.6% and Sfp PPTase inh 7.3%.
`COC(=O)C1=C(C)NC(=O)/C1=C\c1cc(C)n(-c2cc(C)cc(C)c2)c1C` gave BAZ2B block 44.7µM*, JMJD2A Tudor inh 56.2µM*, G9a inh -14.7%[12.7 µM], HP1b chromo inh -59.6% and Sfp PPTase inh -12.4%.
Screening COc1ccc(/C(C)=N/N2CCCCC2)c(O)c1 returned BAZ2B block 2.3%, JMJD2A Tudor inh 13.8%, G9a inh 8.2%, HP1b chromo inh 40.1% and Sfp PPTase inh 7.4%.
Screening Cc1cccc2cc(C(c3nnnn3Cc3ccc4c(c3)OCO4)N3CCCC3)c(=O)[nH]c12 (centres undefined) returned BAZ2B block -9.4%, JMJD2A Tudor inh -4.5%, G9a inh 17.8µM*, HP1b chromo inh 26.9% and Sfp PPTase inh 56.2µM*.
`COc1ccc(-c2csc(/C(C#N)=C(\O)CSc3nccn3C)n2)cc1OC` gave BAZ2B block 50.1µM*, JMJD2A Tudor inh -35.3%, G9a inh 44.7µM*, HP1b chromo inh -21.6% and Sfp PPTase inh inconclusive.
COc1ccc(NCCNc2ccc(OC)cc2)cc1 was read as BAZ2B block 50.1µM*, JMJD2A Tudor inh inconclusive, G9a inh 8.6%[0.0925 µM], HP1b chromo inh -18.2% and Sfp PPTase inh -3.3%.
`Cc1ccc(-c2ccc(/C=N/N3C(=O)C4C5C=CC(CC5)C4C3=O)o2)c([N+](=O)[O-])c1` (centres undefined) gave BAZ2B block inconclusive, JMJD2A Tudor inh -32.0%, G9a inh 44.7µM*, HP1b chromo inh -18.8% and Sfp PPTase inh 4.4%.
`O=C1C=C(c2ccc(O)cc2)C[C@@H](c2ccc3c(c2)OCO3)C1` gave BAZ2B block 3.9%, JMJD2A Tudor inh inconclusive, G9a inh 14.6%[0.501 µM] and HP1b chromo inh 0.9%.
CCN(CCNC(=O)C1CCN(S(=O)(=O)c2cccc3nsnc23)CC1)c1ccccc1 was read as BAZ2B block inconclusive, JMJD2A Tudor inh inconclusive, G9a inh 50.1µM*, HP1b chromo inh -27.2% and Sfp PPTase inh -1.0%.
For O=C(CCC(=O)Nc1ccccc1)NNS(=O)(=O)c1ccc(Cl)cc1 the results were BAZ2B block -19.2%, JMJD2A Tudor inh inconclusive, G9a inh 6.31µM*, HP1b chromo inh 28.0% and Sfp PPTase inh 56.2µM*.
For O=C(O)C(c1ccccc1)N1C(=O)/C(=C\c2ccc(-c3ccccc3Cl)o2)SC1=S (centres undefined) the results were BAZ2B block 17.8µM*, JMJD2A Tudor inh 20µM*, G9a inh 39.8µM*, HP1b chromo inh inconclusive and Sfp PPTase inh 50.1µM*.
`S=C(NCc1ccc2c(c1)OCO2)Nc1ccc(-c2nc3ccccc3[nH]2)cc1` gave BAZ2B block inconclusive, JMJD2A Tudor inh inconclusive, G9a inh inconclusive, HP1b chromo inh inconclusive and Sfp PPTase inh 5.2%.
`CC(=O)Nc1cccc2cccnc12` gave JMJD2A Tudor inh -15.1% and HP1b chromo inh 18.9%.
